Screens as filed in PubChem.
Only a sample is shown.
aSyn UTR act: Activators working through SNCA 5'UTR binding (MLPCN); actives 7.1% (n = 300,000); alpha-synuclein 5'UTR reporter, activators screen; activity score, % (tested at 7.5 µM), hits read low; in the data active = activity score below about -60%
Hits are given with their value; 0 = inactive.

SMILES	aSyn UTR act
CSc1nnc2c(n1)[nH]c1c(C)cccc12	-106.7
OC(COc1ccc(OCc2ccccc2)cc1)CN1CCCCC1 (stereo unspecified)	-73
O=[N+]([O-])c1ccc(O)c(C=Nc2ccc3c(c2)OCCO3)c1	-62.0
N#C/C(=C\c1ccc(OCc2ccccc2)cc1)C(N)=O	-92
Cc1ccc(NCC(=O)Nc2ccc(Br)cc2)cc1C	-126
O=C(NCCC1=CCCCC1)NC12CC3CC(CC(C3)C1)C2	-118
CCC(=O)Nc1nc(-c2ccc3c(c2)OCCO3)cs1	-136.3
COC(=O)c1sc(NC(=S)NC(=O)c2cccc(Br)c2)nc1C	-103.6
O=C(NCc1ccccn1)c1ccc(Cn2c(=S)[nH]c3ccc(Br)cc3c2=O)cc1	0
CN(C(=O)/C=C/c1ccc([N+](=O)[O-])s1)c1ccccc1	-82
Cc1ccc(NC(=O)c2c(C)nn(-c3ccccc3)c2Cl)cc1	-81
Cc1ccc(-c2noc(-c3cc4ccccc4oc3=O)n2)cc1	-80
NNC(=O)c1ccc(COc2ccc3c(c2)CCC3)o1	-74
Brc1cccc(-c2nc(-c3ccncc3)no2)c1	-100
N#Cc1cnc2sc3ccccc3n2c1=N	-68.0
O=C(NNC(=S)NC(=O)c1sc2ccccc2c1Cl)c1ccc(Cl)cc1	-67
Cc1ccc(Cl)c(OCC(=O)Nc2ccc3c(c2)OCCO3)c1	-146
COc1ccc(OC)c(-c2csc(NC(=O)C3=NN(c4ccccc4)C(=O)CC3)n2)c1	-129
O=C(Cc1cccs1)Nc1nc(-c2ccccc2)cs1	-81
COc1ccc(OC)c(Cc2nnc(CCC(=O)N3CCCCC3c3nccs3)o2)c1 (stereo unspecified)	-116
OCCN(CC#CCn1c2ccccc2c2ccccc21)CCO	0
Cc1ccc(C)c(-c2[nH]ncc2CN2CCCC(CO)(Cc3ccccc3C)C2)c1 (stereo unspecified)	0
CCOc1ccc(N/C=C/C(=O)c2ccc3ccccc3c2)c([N+](=O)[O-])c1	-158.5
O=C(CSc1nnc(-c2cccnc2)o1)Nc1ccc(Cl)cc1	-62
CCn1cc(Br)c(C(=O)Nc2ccc(F)c(Cl)c2)n1	-110
SMILES	aSyn UTR act
CCc1ccc(C(=O)Nc2ccc3nc(C)ccc3c2)cc1	-177.5
CCOC(=O)c1c(C)[nH]c(C2=NNC(=Nc3ccccc3OC)SC2)c1C	-89.6
Cc1ccc(-c2nc(-c3ccccc3)no2)c(Cl)c1	0
CCOc1ccc(NC(=O)C(=S)NC2CCCCC2)cc1	-192
CCCOc1cccc(C(=O)NC(=S)Nc2ccccc2)c1	-101.9
Cc1c(C(=O)NCCCN2CCCCC2)oc2ccc3c(c12)C(O)CC1(CCCCC1)O3 (stereo unspecified)	0
CCn1c(C(=O)NC2CCC(C)CC2)cc2sccc21 (stereo unspecified)	-87.3
CNC(=O)c1csc(-c2ccc(C)cc2)n1	-81
CC1Cc2nc(SCC(=O)Nc3ccc4c(c3)OCO4)n(Cc3ccccc3)c(=O)c2S1 (stereo unspecified)	-95
O=c1c2c3c(sc2nc2n1CCCC2)CCCCC3	-105
COc1ccc(NC(=O)C2C(=O)N(CCO)C3(C)CC2c2ccccc2O3)cc1 (stereo unspecified)	-103.0
C/C(=N\NC(=O)CSCc1ccccc1Cl)c1cc(O)ccc1O	0
Cc1cc(C(=O)CSc2nnc(N)s2)c(C)n1C1CC1	-88
O=C(O)c1ccccc1C(=O)Nc1ccc(Oc2cccc3ccccc23)cc1	0
Cc1nc2ccc(NC(=O)c3cncc(Br)c3)cc2s1	-87.1
CCOC(=O)c1ccc(NC(=S)NC(=O)c2nn(CC)cc2Br)cc1	-66
OC1c2cc(Br)ccc2N=C2CCCN21 (stereo unspecified)	-87.6
CCCC(C)NC(=O)c1ccc(-c2ccccc2)cc1 (stereo unspecified)	-108.6
Cc1ccc(OCCn2cnc3ccccc3c2=O)c([N+](=O)[O-])c1	-157
O=C(Nc1ccc(Br)cn1)c1cccc(-c2cc3ccccc3oc2=O)c1	-112
CN(C)c1ccc(C(CN)c2c[nH]c3ccccc23)cc1 (stereo unspecified)	-97
Cc1nc(N2CCN(S(=O)(=O)c3ccccc3)CC2)c2cc(-c3ccccc3)sc2n1	-113
Cc1nc(NC(=S)NC(=O)c2cccs2)ccc1Br	-161.2
CCCCCCCCC/C(=N\O)c1ccccn1	-75
C/C(CC(=O)NC1CCCCC1)=N\NC(=O)c1ccccn1	-132
SMILES	aSyn UTR act
Cc1nnc(NC(=O)c2csc3c2CCC(C)C3)s1 (stereo unspecified)	-100
Cc1ccc(NC(=S)NC(=O)c2ccc(F)cc2)cc1S(=O)(=O)Nc1cccc(Cl)c1	0
Cc1cccc(CS(=O)(=O)c2ncc(Cl)c(C(=O)Nc3nnc(C(C)C)s3)n2)c1	-98
Fc1ccc(N/N=C/c2ccncc2)c(F)c1	-177
CCOc1ccc(-c2cc(C(=O)O)c3ccccc3n2)cc1	-83
CCn1c(C)cc(/C=C2/SC(=S)NC2=O)c1C	-67.1
O=C(O)C[C@H](O)C[C@H](O)/C=C/c1c(C2CC2)nc2ccccc2c1-c1ccc(F)cc1	0
N=c1oc2ccccc2cc1C(=O)NC1CCCCCC1	-115.7
CN(C)S(=O)(=O)c1cc(NC(=O)c2cc(=O)c3ccccc3o2)ccc1Cl	-66.4
Cc1cc(NC(=O)c2ccccc2)c(Cl)cc1N	0
O=C(c1ccc(-c2ccccc2)cc1)N1CCN(c2ccccc2)CC1	-69.6
O=C(Nc1nnc(-c2ccc3c(c2)CCCC3)o1)C1CCCCC1	-84
c1ccc2c(c1)nnn2-c1ncnc2sccc12	-147
CN1CCN(c2ccc(NC(=O)c3ccc([N+](=O)[O-])o3)cc2Cl)CC1	0
COc1ccc(-c2csc(N3CCOCC3)n2)cc1OC	-80
COc1ccccc1/C=N/N(C(C)=O)c1nc(-c2ccc(F)cc2)cs1	-121
CC1CC(=O)c2c(cc3c(-c4c(O)cc(O)c5c(O)c6c(cc45)OC(C)CC6=O)c(O)cc(O)c3c2O)O1 (stereo unspecified)	0
Cc1nc2ccc(NC(=O)c3sccc3C)cc2s1	-163.7
O=C(Nc1nc2ccc(S(=O)(=O)N3CCCC3)cc2s1)C1CCCCC1	0
O=C(CSc1nnnn1Cc1ccccc1)c1ccccc1	-67
CCOc1ccc(-c2c(=O)n(OCc3ccc([N+](=O)[O-])cc3)c3ccccc3[n+]2[O-])cc1	-178
O=C(Nc1nc2ccccc2s1)c1cc(-c2ccccc2)nn1-c1ccccc1	-137
CCCS(=O)(=O)c1nc(S(=O)(=O)c2ccc(C)cc2)c(N2CCN(C)CC2)s1	-69
CCOc1ccc2nc(NC(=O)CSC3=NCCS3)sc2c1	-77
COc1ccc(NC(=O)C(=S)N2CCCC2)cc1	-63
SMILES	aSyn UTR act
COc1cccc(NC(=O)Nc2ccc(Br)cn2)c1	-192
COc1cc2ccccc2cc1C(=O)NCC(c1cccs1)N(C)C (stereo unspecified)	-106
CCOC(=O)C(C)n1cnc2c(cnn2-c2ccc(Cl)cc2)c1=O (stereo unspecified)	-135
O=C(CSCc1cccc(Br)c1)N1CCOCC1	-67.1
Cc1nc2c(sc3nc4c(cc32)COC(C)(C)C4)c(=O)n1CC(=O)NCc1ccco1	-69.3
O=C(NC(=S)NCCc1ccccn1)c1ccccc1	-106.2
COc1ccc(C2=NN(C(N)=S)C(c3ccco3)C2)cc1 (stereo unspecified)	-86.5
O=C(CSc1nnc2ccccn12)N1CCc2ccccc2C1	-94.5
CCc1nnc(NC(=O)Nc2ccccc2OC)s1	-70
CC1CCN(c2oc(-c3ccccc3Cl)nc2C#N)CC1	-144
COc1ccc(C(=O)Nc2cc(C)on2)c(OC)c1	-141
S=C(NCCc1ccccc1)Nc1ccc(Cl)cc1	-135
FC(F)Sc1ccc(NC(=S)NCc2ccccc2)cc1	-70
Cn1c(CN2CCCCC2)nc2cc(NC(=O)c3cccs3)ccc21	-68
Nc1nc(COc2ccc3ccccc3c2)cs1	-79
CCN(CC)C(=O)Cn1cc(S(=O)(=O)CC(=O)Nc2ccc3c(c2)OCCO3)c2ccccc21	-82
COc1ccccc1C1=NOC(C)(c2sc(-c3ccc(Cl)cc3)nc2C)C1 (stereo unspecified)	-70
COc1ccc(-c2nnc(-c3cccs3)o2)cc1OC	-148.4
N#Cc1cn(-c2ccccc2)nc1-c1ccc2c(c1)OCCO2	-184
